# Sampled rows, rich in hits. Any-hit rate of the full collection: about 21%.
# Shiga inhibitor: A qHTS for Small Molecule Inhibitors of Shiga Toxin; hit rate 9.2% among 290,000; Vero cells, Shiga toxin protein synthesis inhibition reporter; inhibition, % at 38.7 µM; AID 2315, 2010; in the data active means inhibition mostly above about 28%, no sharp cut-off; inactive means mostly below about 43%; further: 0% is about no effect
# Pf growth 48h: Primary qHTS for delayed death inhibitors of the malarial parasite plastid, 48 hour incubation | P. falciparum luciferase growth in erythrocytes, 48 h | Potency, µM (top dose mostly 28.7 µM), for inactives: at the top dose activity change, negative = inhibition, most hits filed as inhibitors | hit rate 5.9% among 310,000; further: potency means the concentration at half of the fitted maximal effect; on the % scale 0 is the no-effect control and ±100 the full control effect
#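 Cell-based growth assay: transgenic P. falciparum expressing firefly luciferase, cultured in red cells within RPMI 1640 containing 0.5% w/v Albumax, 24 mM bicarbonate and gentamycin. A drop in luciferase activity indicates inhibition.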
# Pf growth 96h: Primary qHTS for delayed death inhibitors of the malarial parasite plastid, 96 hour incubation | Potency, µM (top dose mostly 28.7 µM), without a hit: at the highest dose activity change, negative = inhibition, usual class: inhibitors | P. falciparum luciferase reporter growth, 96 h | hit rate 6.9% among 320,000 | AID 504834, 2011; further: potency means the concentration at half of the fitted maximal effect; on the % scale 0 is the no-effect control and ±100 the full control effect
#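 Cell-based qHTS: luciferase-tagged P. falciparum in erythrocytes (2% hematocrit, 0.05% parasitemia final) incubated with compounds for 96 hours, 37 C, 5% CO2; luciferase detection reagent then added and luminescence measured.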
# CHX counter: Cycloheximide Counterscreen for Small Molecule Inhibitors of Shiga Toxin. cell reporter, cycloheximide protein synthesis inhibition counterscreen. max response, %. hit rate 12% among 300,000; in the data active means max response mostly above about 13%, no sharp cut-off; inactive means mostly below about 14%; further: read at 38.3 µM for the half of the compounds with a filed dose; 0% is about no effect
# The depositor's hits bear a star; u = inconclusive; x = no result given; + = active, no number. Unless noted, the call rests on the fitted dose curve; in most records, active means well fitted inhibition curve with a large enough effect; inconclusive means small, poorly fitted or top-dose-only effect, or another doubt; inactive means no such curve, though single readings can be large or run the other way.
SMILES,Shiga inhibitor,Pf growth 48h,Pf growth 96h,CHX counter
CCOc1ccc(-n2cc(C(=O)N3CCC(C)CC3)c3cc(OC)c(OC)cc3c2=O)cc1,-7,9.3µM*,77%,28
C=CCN(c1ccccc1)S(=O)(=O)c1cccc(C(=O)NC2CCN(Cc3ccccc3)CC2)c1,x,10µM*,12µM*,x
CC(C)CC(=O)Nc1ccc(Oc2ccc3c(c2)C(=O)NC3=O)cc1,4,15%,13µM*,-2
Cc1cc(C)c(C#N)c(Nc2ccc3c(c2)OCCO3)n1,-15,x,u,-5
CCCOc1nc2c(c(=O)n(C)c(=O)n2C)n1Cc1cccc2ccccc12,-1,13µM*,x,-5
CN(c1nc(-c2ccccc2)cs1)C1CCS(=O)(=O)C1 (stereo not drawn),61*,35%,-5%,20*
Oc1ccc(Nc2nc(-c3cccnc3)cs2)cc1,x,76%,u,38*
CCOC(=O)Cc1csc(NC(=O)COc2cccc(C)c2)n1,-5,-10%,-22%,-1
CNC(=S)N1CCc2cc(OC)c(OC)cc2C1COc1ccc(OC)cc1 (stereo not drawn),-3,u,u,2
CCOc1ccc(/C=N/OC(C)C(=O)NCc2ccc3c(c2)OCO3)cc1 (stereo not drawn),-2,5%,-19%,-4
CCC(C)C(=O)Nc1nnc(-c2cccs2)s1 (stereo not drawn),59*,59%,11%,64*
Cc1cc(NCc2ccccc2)n2ncc(-c3ccccc3)c2n1,93*,164%,156%,67*
COc1ccccc1CCNC(=O)c1ccoc1C,32,2%,13%,19*
Cc1nc2sc(C(=O)c3ccccc3)c(N)c2c(C)c1C,31,30%,29%,24*
COc1cc(CC(=O)OCC(=O)NC2CCCCC2C)cc(OC)c1OC (stereo not drawn),x,-3%,42%,x
CC(C)Cn1c(-c2ccco2)csc1=Nc1cccnc1,27,15µM*,u,-3
CC1(C)CC2(CC(c3cccs3)c3cc(Cl)c(O)cc3O2)NC(=S)N1 (stereo not drawn),-12,u,u,-2
O=C(CSc1nnc(-c2ccccn2)o1)Nc1ccccc1F,74*,134%,u,25*
COc1ccc([C@@H]2Sc3cc(OC)ccc3N(CCN(C(C)C)C(C)C)C(=O)[C@H]2OC(C)=O)cc1,-5,12µM*,u,-6
Cc1sc2ncnc(SCC(=O)N3CCCC(C(N)=O)C3)c2c1C (stereo not drawn),x,-8%,-19%,x
CC(=O)c1cccc(NS(=O)(=O)c2c(C)n[nH]c2C)c1,41,15%,0%,-3
Cc1ccc(N(CC(=O)Nc2cc(Cl)ccc2Oc2ccccc2)S(C)(=O)=O)cc1C,-21,x,8.3µM*,-3
CCOC(=O)c1sc(=S)n(-c2ccccc2)c1SC,-7,12µM*,13µM*,-2
COc1cccc(/C=C(\C)C(=O)c2c(C)cc(C)[nH]c2=O)c1OC,-14,6%,-6%,-4
Cc1cccc(N=C2NC(=O)C(CO)(CO)S2)c1,-7,9%,u,1
SMILES,Shiga inhibitor,Pf growth 48h,Pf growth 96h,CHX counter
CC1CCCCC1NC(=O)COc1ccccc1C#N (stereo not drawn),x,-28%,-29%,x
OCCN1CCN(CC(O)COc2ccc(C34CC5CC(CC(C5)C3)C4)cc2)CC1 (stereo not drawn),-2,u,12µM*,8
Cc1ccc(S(=O)(=O)NCc2ccc(C(=O)N3CCN(c4ccccc4)CC3)cc2)cc1,-1,u,-6%,20
CCOc1ccc(/C=C2\CCC(C3CCCC3)C2=O)cc1OC (stereo not drawn),30,-4%,u,8
Cc1ccc(N(Cc2ccccc2)C(=O)c2ccc(Cl)c(S(=O)(=O)N3CCOCC3)c2)cc1,x,13µM*,9.3µM*,x
CCOc1ccc(-c2nc(CSc3nnc(N)s3)cs2)cc1OC,85*,25%,x,33*
O=S(=O)(Nc1ccc2c(c1)OCCO2)c1ccc(F)c(F)c1,-2,2%,23%,-5
CCCOC1CCCN(C(=O)c2ccc(OC3CCN(C(=O)CCOC)CC3)cc2)C1 (stereo not drawn),52,3%,8%,16*
Cn1c(N)c(C(=O)CSc2n[nH]c(-c3ccccc3)n2)c(=O)n(C)c1=O,x,-15%,u,x
O=C(CS(=O)Cc1ccco1)NCC=CCOc1cc(CN2CCCCC2)ccn1 (stereo not drawn),x,-11%,-22%,x
O=C(CCN1C(=O)/C(=C\c2cccc(Br)c2)SC1=S)N1CCOCC1,-3,1%,u,1
O=C(N/N=C/c1cccnc1)c1ccc([N+](=O)[O-])cc1,19,-3%,u,-2
CCCCn1c(N)c(N(CC(C)C)C(=O)CC2CCCC2)c(=O)[nH]c1=O,x,u,-4%,x
C[C@H]1c2cccc(O)c2C(O)=C2C(=O)C3(O)C(O)=C(C(N)=O)C(=O)[C@@H](N(C)C)[C@@H]3[C@@H](O)[C@@H]21 (stereo partly drawn),x,4.7µM*,0.37µM*,x
COc1cc(OC)c(OC)cc1/C=N/NC(=S)NCCN1CCOCC1,5,-24%,51%,7
CSC(C(=O)c1cc2ccccc2o1)c1ccccc1 (stereo not drawn),x,12%,18%,x
CCOc1nc(-c2ccccc2)ccc1-c1noc(COc2ccccc2)n1,12,u,16%,8
CCC1CCCCN1C(=O)CCS(=O)(=O)c1ccc2c(c1)CCN2C(C)=O (stereo not drawn),21,-15%,-26%,-1
CCOC(=O)C(NC(=O)c1cccc(Cl)c1)(OCc1ccccc1)C(F)(F)F (stereo not drawn),+,u,u,20*
CCOC(=O)C1=C(c2ccccc2)OC(N)=C(C#N)C1c1cccs1 (stereo not drawn),9,5%,-8%,2
O=C(Nc1cccc(NC(=O)c2sc3ccccc3c2Cl)c1)c1ccco1,69*,32%,u,40*
CCSC1=NC2(CCCCC2)Nc2sc3c(c21)CCCC3,-8,x,2.6µM*,-1
CC(OC(=O)CN1C(=O)C2C3C=CC(C4CC34)C2C1=O)C(=O)c1ccccc1 (stereo not drawn),-6,18%,-18%,-2
CN(C)/C=N/c1c(C#N)cnn1-c1ncnc2sc(-c3ccccc3)cc12,-16,u,10µM*,-6
COc1ccc(S(=O)(=O)N2CCN(Cc3ccco3)CC2)cc1,-6,-27%,-24%,-4
SMILES,Shiga inhibitor,Pf growth 48h,Pf growth 96h,CHX counter
O=C(NC(=S)NC(CO)Cc1ccccc1)c1ccc(F)cc1 (stereo not drawn),51*,98%,154%,19*
O=C(NCC(c1ccco1)N1CCc2ccccc21)C(=O)Nc1ccccc1F (stereo not drawn),x,u,14%,x
C/C(=N\NC(=O)c1cnccn1)c1ccc([N+](=O)[O-])cc1,10,136%,1%,20*
O=C(Cc1cccs1)NCCN1CCOCC1,-3,-8%,4.1µM*,-1
O=c1/c(=C\c2cccn2-c2ccccc2)sc2nc3ccccc3n12,28*,17%,15%,21
COc1ccc(CNc2nc(SCc3cc(=O)n4cc(Cl)ccc4n3)nc3ccccc23)cc1,-18,38%,19%,-1
COc1ccc(CCNC(=O)c2cc3ccccc3oc2=O)cc1,34*,13%,0%,29*

# Compound activity from PubChem BioAssay.
